Screening data (PubChem)
Most compounds without a hit are left out; they make up all but 21% or so of the library.
Pf growth 96h – inhibits malaria parasite growth, 96 h. Potency, µM (highest dose often 28.7 µM), for inactives: at the highest dose activity change, negative = inhibition, usual class: inhibitors. actives 6.9% (n = 320,000). P. falciparum luciferase reporter growth, 96 h; note: potency is the fitted concentration of half-maximal effect; % is set by controls: 0 for no effect and ±100 for the full control effect
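P. falciparum expressing integrated firefly luciferase, in erythrocytes at 2% hematocrit, 0.05% parasitemia, incubated with compounds 96 h at 37 C, 5% CO2. Growth inhibition read as loss of luminescence; two-generation exposure targets delayed-death apicoplast inhibitors.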
Pf growth 48h – P. falciparum growth inhibition at 48 hours (one generation); P. falciparum luciferase growth in erythrocytes, 48 h; Potency, µM (highest dose often 28.7 µM), for inactives: at the highest dose activity change, negative = inhibition, usual class: inhibitors; actives 5.9% (n = 310,000); note: potency is the fitted concentration of half-maximal effect; % is set by controls: 0 for no effect and ±100 for the full control effect
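Firefly luciferase activity from engineered P. falciparum reports growth; inhibitors lower the luminescent signal. Cultures contained 2% hematocrit erythrocytes at 0.1% final parasitemia.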
NS1 inh – influenza NS1 inhibition. AID 2326. actives 0.4% (n = 270,000). Potency, µM (series often up to 46.1 µM), for the others: top-dose activity, positive = more growth; calls by dose curve; note: potency is the fitted concentration of half-maximal effect; actives are rising curves; nearly all actives have a fitted effect of over 50% in size
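Read-out: OD600 growth recovery of NS1-expressing budding yeast. Cells grown overnight at 30C in -URA glucose medium, washed, resuspended and diluted 1:100 in 2% galactose assay medium, pH 6.0. Same strain lacking NS1 served as positive control.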
SARS PLP yeast – SARS-CoV PLP inhibition in yeast; S. cerevisiae expressing SARS-CoV PLpro, growth rescue; Potency, µM (highest dose often 32.9 µM), for inactives: at the top dose activity, positive = growth rescue, most hits filed as activators; actives 0.19% (n = 330,000); calls by dose curve; note: potency is the fitted concentration of half-maximal effect; 0% is about no effect; nearly all actives have a fitted effect of over 55% in size
CHX counter – affects cycloheximide protein synthesis inhibition readout, counter-screen | cell reporter, cycloheximide protein synthesis inhibition counterscreen | max response, % | actives 12% (n = 300,000) | AID 2314; in the data active = max response mostly above about 13%, no sharp cut-off; inactive = mostly below about 14%; note: read at 38.3 µM for the half of the compounds with a filed dose; 0% is about no effect
Shiga inhibitor – inhibitors of Shiga toxin in Vero cells; Vero cells, Shiga toxin protein synthesis inhibition reporter; inhibition, % at 38.7 µM; actives 9.2% (n = 290,000); AID 2315; in the data active = inhibition mostly above about 28%, no sharp cut-off; inactive = mostly below about 43%; note: 0% is about no effect
Starred values were filed as active, the others as inactive; i = inactive; ? = inconclusive; . = not tested or not shown; [ ] = dose if it differs, or a comment. Unless noted, calls come from the whole dose curve; as a rule, active = well fitted inhibition curve with a large enough effect; inconclusive = small, poorly fitted or top-dose-only effect, or another doubt; inactive = no such curve, though single readings can be large or run the other way.

SMILES	Pf growth 96h	Pf growth 48h	NS1 inh	SARS PLP yeast	CHX counter	Shiga inhibitor
Cc1c(Cc2ccc3c(c2)OCO3)sc(NC(=O)C(C)(C)C)c1C#N	?	?	-1%	5%	2	19
O=C(O)[C@@H]1C[C@H](C(=O)O)N1	.	.	12%	.	8	-3
COC(=O)C1=C(c2ccc(Cl)c(C(F)(F)F)c2)C[C@@H]2CC[C@H]1N2C(=O)NCCOc1ccc(OC)cc1	?	?	.	1%	.	.
Cc1ccc(C(=O)NCC(=O)OC(C)C(=O)NCCC2=CCCCC2)cc1C (centres undefined)	21%	10%	-8%	-18%	1	-2
O=C(C1CCCN(Cc2ccccc2Cl)C1)N1CCCCC1 (centres undefined)	-4%	5%	3%	0%	-1	5
CC(=O)N=c1sc2ccccc2n1C	71%	12%	1%	3%	13	-2
C/C(=N\NC(=S)Nc1ccccc1C)C1Cc2ccccc2C(=O)O1 (centres undefined)	12%	?	0%	0%	40*	46
COC(=O)C1=C(c2ccc(OC(F)(F)F)cc2)C[C@@H]2CC[C@H]1N2C(=O)NC1CC1	5.9µM*	?	.	0%	.	.
CCCCCC1CC(CC(C)C(=O)Nc2nncs2)C(=O)O1 (centres undefined)	?	?	8%	2%	-2	-8
NCCCC[C@H](NC(=O)CNC(=O)[C@@H]1CCCN1C(=O)[C@H](Cc1ccc(O)cc1)NC(=O)CN)C(=O)N[C@@H](Cc1ccccc1)C(=O)O	.	.	.	.	-7	-7
O=C(c1ccc(OC2CCN(C/C=C/c3ccccc3)CC2)cc1)N1CCCC1	10µM*	2.9µM*	-4%	4%	-7	6
CC1CN(C(=O)CCC(=O)NCc2ccccn2)c2ccccc2O1 (centres undefined)	?	36%	9%	2%	-1	2
O=C(/C=C\c1ccco1)NC(=S)Nc1ccccc1O	85%	80%	-5%	-3%	34*	64*
CCCCc1nc2cc(C(=O)N3CCCCC3COC)ccc2o1 (centres undefined)	?	46%	-12%	3%	35*	87*
C[C@H](CO)N1C[C@H](C)[C@@H](CN(C)Cc2ccc3c(c2)OCO3)Oc2c(NS(=O)(=O)c3cn(C)cn3)cccc2C1=O	.	.	.	2%	.	.
COC(=O)CCc1c(C)c(C(=O)c2cc(OC)c(OC)c(OC)c2)c2ccccn12	?	10µM*	9%	-4%	-3	-4
CC(C)CC(=O)N=Nc1c(O)[nH]c2ccccc12	?	26%	.	-2%	26*	106*
CC(C)N=C(NS(=O)(=O)c1ccccc1)C(Cl)(Cl)Cl	?	?	-32%	-29%	19*	38*
COc1ccc(CSc2nc3ccccc3[nH]2)cc1	i	374%	-2%	-18%	35*	74*
Cc1c(C(=O)N(C)CCC#N)oc2ccc(S(=O)(=O)N3CCOCC3)cc12	?	26%	-1%	1%	-3	-1
COc1ccc(CCNC(=O)CC(c2ccccc2)c2cc(C)ccc2O)cc1OC (centres undefined)	1%	?	-5%	-2%	-1	-1
COc1ccc2c(c1OC)C(=O)N(c1ccc(C)cc1)C2	141%	147%	-32%	1%	54*	86*
O=C(C1=C(O)C(=O)N(CC2CCCO2)C1c1cccc(O)c1)c1ccco1 (centres undefined)	0%	24%	6%	0%	-8	1
Cc1ccc(S(=O)(=O)N2CCN(C(=O)c3ccccc3)C2)cc1[N+](=O)[O-]	-54%[1.15 µM]	-3%	.	0%	2	8
N#C/C(=C\c1ccccc1)C(=O)NC1CC1	16%	8%	0%	-4%	8	5
SMILES	Pf growth 96h	Pf growth 48h	NS1 inh	SARS PLP yeast	CHX counter	Shiga inhibitor
COc1ccccc1N1CCN(C(=O)c2sc3ncnc(N4CCN(c5ccccn5)CC4)c3c2C)CC1	2%	12µM*	-51%	1%	-2	-1
Nn1c(Nc2ccccc2)nc2sc3c(c2c1=O)CCC3	31%	52%	-6%	-7%	26*	86*
Cn1c(CCCCCN)nc2ccccc21	10µM*	?	-6%	5%	-4	-8
O=c1c2ccccc2[nH]c2ccc(F)cc12	3%	?	.	-22%	10	-6
CCCNC(=O)c1c[nH]c2ccc(S(=O)(=O)N(C)c3ccc(OCC)cc3)cc2c1=O	2%	12µM*	-27%	4%	-2	14
CCOC(=O)c1c(NC(=O)CC2SC(N)=NC2=O)sc2c1CCCC2 (centres undefined)	33%	42%	9%	-4%	-3	2
